The target of the experiment is dTDP-4-dehydrorhamnose reductase (Mycobacterium tuberculosis (strain ATCC 25618 / H37Rv)) + dTDP-4-dehydrorhamnose 3,5-epimerase (Mycobacterium tuberculosis (strain ATCC 25618 / H37Rv)) (UniProt P9WH09+P9WH11). As to the kind of experiment: M. tuberculosis RmlC/RmlD coupled enzyme inhibitors, primary screen, biochemical, compound mixtures, 384-well, from 1536-well plates (AID 1533). The conditions noted are these: RmlC+RmlD coupled enzyme assay, percent inhibition, primary screen in compound mixtures, stronger effect = higher value.

Setting [1] is: measured here: mean retest inhibition, at 5.5 µM.

Each structure is given as a SMILES string. Among all 160,000 compounds or so, about 45 (0.03%) were called active. No stated cut-off is given here; in the data, active means inhibition mostly above about 34% (no sharp cut-off); inconclusive means no clear call, values can overlap the other calls; inactive means mostly below about 22%. This excerpt belongs to a sample that is enriched for actives.

Sequence of dTDP-4-dehydrorhamnose reductase (Mycobacterium tuberculosis (strain ATCC 25618 / H37Rv)) + dTDP-4-dehydrorhamnose 3,5-epimerase (Mycobacterium tuberculosis (strain ATCC 25618 / H37Rv)) (P9WH09 whole entry, looked up): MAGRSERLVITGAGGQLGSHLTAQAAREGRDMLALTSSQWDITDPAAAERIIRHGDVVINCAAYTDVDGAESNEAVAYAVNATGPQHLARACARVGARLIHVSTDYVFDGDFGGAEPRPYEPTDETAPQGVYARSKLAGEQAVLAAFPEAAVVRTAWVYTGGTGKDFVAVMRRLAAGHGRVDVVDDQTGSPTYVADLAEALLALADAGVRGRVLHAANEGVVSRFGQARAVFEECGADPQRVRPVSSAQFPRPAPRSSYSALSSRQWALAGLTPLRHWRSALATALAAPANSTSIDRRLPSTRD
Sequence of dTDP-4-dehydrorhamnose reductase (Mycobacterium tuberculosis (strain ATCC 25618 / H37Rv)) + dTDP-4-dehydrorhamnose 3,5-epimerase (Mycobacterium tuberculosis (strain ATCC 25618 / H37Rv)) (P9WH11 whole entry, looked up): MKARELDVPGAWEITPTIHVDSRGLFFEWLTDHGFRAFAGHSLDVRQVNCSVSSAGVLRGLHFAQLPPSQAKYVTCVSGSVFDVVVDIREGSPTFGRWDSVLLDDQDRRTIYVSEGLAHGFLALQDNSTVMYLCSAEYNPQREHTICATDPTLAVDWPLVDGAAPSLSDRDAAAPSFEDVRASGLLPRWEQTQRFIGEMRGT

`Cc1ccccc1Nc1nc(N)nc(CSc2nnc3ccccn23)n1`: the inhibition (at 3.6 µM) was 4.62% (inactive).

In the case of `C/C(=N\NC(=O)c1nc(C)cc(C)n1)c1ccccc1`, the inhibition (at 3.6 µM) is -2.86% (inactive).

In the case of `O=S(=O)(Nc1ccc(OC(F)(F)F)cc1)c1cccc2nonc12`, the inhibition (at 3.6 µM) was 4.95% (inactive).

Consider `O=C1COc2ccc(C(=O)COC(=O)C3CC(O)CN3S(=O)(=O)c3ccc(Cl)cc3)cc2N1` (configuration not stated), for which the inhibition (at 3.6 µM) is -2.3% (inactive).

Consider `CC(C)c1c(O)nc(SCCOc2ccc(Cl)cc2)[nH]c1=O`, for which the inhibition (at 3.6 µM) was 7.19% (inactive).

`CCC1=NN2C(=N)/C(=C/c3cc(C)n(-c4ccccc4)c3C)C(=O)N=C2S1`: where the note is “at 3.6 µM”, the inhibition was -9.8% (inactive).

With `COc1ccc(/C=C/c2nnc(NC(=O)C(C)C)s2)cc1`, under “at 3.6 µM”, the inhibition was 2.36% (inactive).

For the molecule `Cc1cc(=O)oc2cc(OCCC[n+]3ccccc3)ccc12`, the inhibition (at 3.6 µM) was 2.56% (inactive).

On to `Cc1ccc(/C=C/C(=O)O)cc1S(=O)(=O)N1CCC(Cc2ccccc2)CC1`, for which, under “at 3.6 µM”, the inhibition was -14% (inactive).

`COc1ccccc1P(=O)(c1ccccc1)c1ccccc1NC(C)=O` (configuration not stated): the inhibition reads like this: (at 3.6 µM) 40.9% (inactive); under setting [1], -18.2%.

Take `CCC1CCCCN1C(=O)CSc1nc2c(c(=O)n(C)c(=O)n2C)n1C` (configuration not stated): the inhibition (at 3.6 µM) was -9.61% (inactive).

Regarding `COc1ccc([N+](=O)[O-])cc1N(CC(O)CN(CC(C)C)CC(C)C)S(=O)(=O)c1ccc(C)cc1` (configuration not stated), the inhibition (at 3.6 µM) was 2.56% (inactive).

Turning to `NC(=O)c1ccc(NC(=O)COC(=O)c2ccc([N+](=O)[O-])cc2)cc1`, the inhibition (at 3.6 µM) is 11.7% (inactive).

Turning to `COc1ccc(/C=N/NS(=O)(=O)c2ccc(NC(C)=O)cc2)cc1`, the inhibition (at 3.6 µM) was 10.1% (inactive).

`O=[N+]([O-])/C=C1\CCCCCN1`: the inhibition (at 3.6 µM) was -6.23% (inactive).

With `Cc1ccc(NNC(=O)C2CCC2)cc1C`, the inhibition (at 3.6 µM) was -0.66% (inactive).

`CCc1cccc(CC)c1NC(=S)Nc1ccc2cn[nH]c2c1`: the inhibition (at 3.6 µM) is -7.83% (inactive).

For `CN(C)C(=O)c1nc2ccc(Cl)cn2c1CNCc1cccc(OC(F)(F)F)c1`, the inhibition (at 3.6 µM) was 10.5% (inactive).

Turning to `Cc1ccc(SCc2c(C(=O)N/N=C/C3CC=CCC3)nnn2-c2nonc2N)cc1` (configuration not stated), under “at 3.6 µM”, the inhibition was 9.89% (inactive).

On to `Cc1cc(C(=O)OCC(=O)Nc2nccs2)c2ccccc2n1`, for which the inhibition (at 3.6 µM) is 9.68% (inactive).

Consider `CCOc1ccc(NS(=O)(=O)c2cc(C)c(C)cc2C)cc1`, for which the inhibition (at 3.6 µM) was -11.4% (inactive).

Take `CN1CCN(CCNC(=O)Nc2ccc([N+](=O)[O-])cc2)CC1`: the inhibition (at 3.6 µM) is 5.16% (inactive).

On to `CC(=O)Nc1ccc(NC(=O)CSc2nnc(COc3ccccc3C)n2CC2CCCO2)cc1` (configuration not stated), for which, under “at 3.6 µM”, the inhibition is 7.46% (inactive).

On to `N#CC1=C(N)Oc2c(ccc3cccnc23)C1c1ccncc1` (configuration not stated), for which, for the setting “at 3.6 µM”, the inhibition was 4.04% (inactive).

For `CCn1c(CSCc2c(Cl)cccc2Cl)n[nH]c1=S`, the inhibition (at 3.6 µM) is -0.03% (inactive).

Consider `Oc1cccc2ccc(/C=C/c3ccc(Br)s3)nc12`, for which the inhibition (at 3.6 µM) was -11.7% (inactive).

Regarding `CCOC(=O)c1ccccc1NC(=S)N1CCC(C(N)=O)CC1`, the inhibition (at 3.6 µM) is -16.5% (inactive).

On to `OC(c1ccccc1)C(CN1CCOCC1)c1ccccc1` (configuration not stated), for which the inhibition (at 3.6 µM) was 7.15% (inactive).

For `Cc1ccc(NC(=O)/C(=C\c2ccccc2)NC(=O)c2ccco2)cc1`, the inhibition (at 3.6 µM) was 44% (inactive) and the inhibition under setting [1] is 3.08%.

On to `Cc1c(NC(=O)CN2C(=O)C(=O)N(Cc3ccccc3)C2=O)c(=O)n(-c2ccccc2)n1C`, for which, where the note is “at 3.6 µM”, the inhibition is 7.63% (inactive).

As for `O=c1[nH]nc(SCCS(=O)(=O)c2ccc(F)cc2)n1-c1ccccc1C(F)(F)F`, for the setting “at 3.6 µM”, the inhibition was -9.62% (inactive).

With `CC1=NNC(=O)C1CC(=O)N/N=C/c1ccncc1` (configuration not stated), for the setting “at 3.6 µM”, the inhibition is 8.8% (inactive).

Regarding `O=C1/C(=C/c2coc3ccc(O)cc3c2=O)SC(=S)N1c1ccccc1`, the inhibition (at 3.6 µM) is -8.54% (inactive).

With `COC(=O)c1sc(SC)c(S(=O)(=O)C(C)C)c1N/N=C(\C#N)S(=O)(=O)c1ccccn1`, the inhibition (at 3.6 µM) was 26.5% (inactive).

For the molecule `Cc1cc(C)c(NC(=O)CN2C(=O)NC(Cc3ccccc3)C2=O)c(C)c1` (configuration not stated), the inhibition was 43.2% (inactive) (at 3.6 µM) and 7.39% under setting [1].

As for `COc1ccc2[nH]c(C(=O)Nc3ccccc3Cl)cc2c1`, the inhibition (at 3.6 µM) was -0.28% (inactive).

Turning to `NC(=O)Cc1ccc2c(c1)[nH]c1ccccc12`, where the note is “at 3.6 µM”, the inhibition is -1.93% (inactive).

For `O=S(=O)(NCc1ccco1)c1cnc(Cl)c(Cl)c1`, the inhibition (at 3.6 µM) is 11.4% (inactive).

`Cc1cccn2c(CNCC(C)Oc3cccnc3)c(C(=O)N3CCOCC3)nc12` (configuration not stated): under “at 3.6 µM”, the inhibition is 7.78% (inactive).

Consider `Cc1ccc(NC(=O)c2ccc(S(=O)(=O)NCC3CCCO3)cc2)cc1C` (configuration not stated), for which the inhibition (at 3.6 µM) was 0.36% (inactive).

Consider `CC(=O)c1c(C)[nH]c(=S)c(C#N)c1-c1ccc(F)cc1`, for which the inhibition (at 3.6 µM) was 10.4% (inactive).

In the case of `COc1cc(N/C=C2\CC(=O)NC(C)=C2C#N)cc(OC)c1OC`, the inhibition (at 3.6 µM) is -11.2% (inactive).

`Cc1ccccc1C(=O)Nc1ccc(N2CCCCCC2)cc1`: the inhibition (at 3.6 µM) is -4.06% (inactive).

Take `C/C(=N\NC(=S)NCc1ccccc1)C1CCCCC1`: the inhibition (at 3.6 µM) is 5.23% (inactive).

As to `COc1ccc(OC)c(-n2c(=S)[nH]c3cc(C(=O)N4CCCCC4)ccc3c2=O)c1`, under “at 3.6 µM”, the inhibition was 4.34% (inactive).

Take `C=CCC1(C#N)C(=S)NC(C)=C(C(=O)OCC)C1c1ccccc1` (configuration not stated): where the note is “at 3.6 µM”, the inhibition is -2.23% (inactive).

Regarding `CCC/C(C)=N\Nc1nc2c(c(=O)n(C)c(=O)n2C)n1C`, the inhibition (at 3.6 µM) was -3.15% (inactive).

In the case of `N#C/C(=C(\O)C(F)(F)F)c1nnc2n1CCCCC2`, the inhibition (at 3.6 µM) was 31.1% (inactive) and the inhibition under setting [1] was -1.52%.

The term inhibition denotes the drop in the measured response relative to a control, in per cent.
